# Test results from PubChem BioAssay (EPA / NIEHS).
# Records with an inconclusive call do not appear. The source made the active and inactive calls. How the source made its calls, unless noted: active means hit-call score of the fitted dose curve at least 0.9, where 1 is the maximum; inconclusive means response in the unintended direction; inactive means score below 0.9.
# Key:
# [1] = biological target: human Peroxisome Proliferator-activated Receptor alpha (PPARa), PPARA (gene 5465) (UniProt Q07869); assay: ATG_PPARa_TRANS: Attagene TRANS-FACTORIAL HepG2 Assay for human Peroxisome Proliferator-activated Receptor alpha (PPARa) (AID 2283001)
# Procedure, shortened: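 HepG2, transient MRTU transfection, 24 h treatment. RT-PCR → FAM labelling → capillary electrophoresis. Fit vs DMSO, positive direction.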
# [2] = read-out: Intercellular Adhesion Molecule 1 (ICAM1), ICAM1 (gene 3383); assay: BSK_3C_ICAM1: BioMAP Diversity Plus: 3C Assay for Intercellular Adhesion Molecule 1 (ICAM1) Biomarker Activity (AID 2283003; active means hit-call score of the fitted dose curve at least 0.9, where 1 is the maximum; inactive means score below 0.9); settings: primary human endothelial cells (HUVEC); actives raise or lower the signal
# Procedure, shortened: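 ELISA readout of ICAM1 in human umbilical vein endothelial cells in the 3C system, taken 24 h post-dose. Gain or loss of signal versus DMSO was fitted in both directions, with SRB total-protein staining run in parallel.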
# [3] = BSK_3C_Proliferation: Cell Proliferation Assessment in the BioMAP Diversity Plus: 3C Assay (AID 2283006; active means hit-call score of the fitted dose curve at least 0.9, where 1 is the maximum; inactive means score below 0.9;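 on AC50: potency may reflect either rise or fall in cell number versus DMSO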); settings: primary human endothelial cells (HUVEC)
# Procedure, shortened: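 Proliferation as total protein: sulforhodamine B (0.1%) stain of TCA-fixed subconfluent human umbilical vein endothelial cells, absorbance 560 nm, 48 h after dosing. Activity fitted in both directions against DMSO baseline.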
# [4] = biological target: Peroxisome proliferator-activated receptor gamma (Homo sapiens) (UniProt P37231); assay: ATG_PPARg_TRANS: Attagene TRANS-FACTORIAL HepG2 Assay for human Peroxisome Proliferator-activated Receptor-gamma (PPARg) (AID 2283007)
# Procedure, shortened: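 After 24 h of chemical exposure, transfected HepG2 cells carrying PPARγ-Gal4 chimera reporter constructs are lysed for RNA. Reporter transcripts are measured by RT-PCR and capillary electrophoresis with fluorescent labelling, and gain of signal is fitted versus DMSO.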
# [5] = biological target: Nuclear receptor subfamily 1 group I member 2 (Homo sapiens) (UniProt O75469); assay: ATG_PXR_TRANS: Attagene TRANS-FACTORIAL HepG2 Assay for human Pregnane X Receptor (PXR) (AID 2283008)
# Procedure, shortened: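 Transactivation by exogenous PXR–GAL4 fusion measured as reporter transcript induction after 24 h compound treatment of transfected human HepG2 cells. Read-out via RT-PCR and capillary electrophoresis of labelled fragments, fitted upward relative to DMSO.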
# [6] = biological target: human Retinoic Acid Receptor gamma (RARg), RARG (gene 5916) (UniProt P13631); assay: ATG_RARg_TRANS: Attagene TRANS-FACTORIAL HepG2 Assay for human Retinoic Acid Receptor gamma (RARg) (AID 2283009)
# Procedure, shortened: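 Transactivation of exogenous RARg-Gal4 fusion measured as reporter transcript induction after 24 h in transfected HepG2 cells. RNA reverse-transcribed, amplified, fluorescently labeled and resolved by capillary electrophoresis; increase relative to DMSO.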
# [7] = biological target: human Retinoic Acid Receptor beta (RARb), RARB (gene 5915) (UniProt P10826); assay: ATG_RARb_TRANS: Attagene TRANS-FACTORIAL HepG2 Assay for human Retinoic Acid Receptor beta (AID 2283004)
# Procedure, shortened: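 Transient transfection of HepG2 with multiple reporter units → chemical dosing, 24 h → total RNA isolation → RT with oligo(dT) → reporter-specific PCR, 6-FAM primer extension, HpaI digest → capillary electrophoresis. Positive direction vs DMSO control.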
# [8] = biological target: human RAR-related Orphan Receptor beta (RORb), RORB (gene 6096) (UniProt Q92753); assay: ATG_RORb_TRANS: Attagene TRANS-FACTORIAL HepG2 Assay for human RAR-related Orphan Receptor beta (RORb) (AID 2283010)
# Procedure, shortened: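 Read-out is reporter mRNA induction, quantified by RT-PCR with fluorescent capillary electrophoresis, 24 h post-dose in transiently transfected HepG2 expressing exogenous NR-Gal4 chimera. Activity fitted upward versus DMSO.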
# [9] = biological target: Retinoic acid receptor alpha (Homo sapiens) (UniProt P10276); assay: ATG_RARa_TRANS: Attagene TRANS-FACTORIAL HepG2 Assay for human Retinoic Acid Receptor alpha (RARa) (AID 2283005)
# Procedure, shortened: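 HepG2 transiently transfected with multiplex GAL4-UAS reporter units including a human RARa–GAL4 chimera; 24 h compound exposure. Reporter mRNA quantified by RT-PCR, 6-FAM labeling and capillary electrophoresis; gain of signal versus DMSO.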
# [10] = biological target: human Peroxisome Proliferator-activated Receptor delta (PPARd), PPARD (gene 5467) (UniProt Q03181); assay: ATG_PPARd_TRANS: Attagene TRANS-FACTORIAL HepG2 Assay for human Peroxisome Proliferator-activated Receptor delta (PPARd) (AID 2283002)
# Procedure, shortened: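 Fluorescence from capillary electrophoresis of labelled RT-PCR reporter fragments gives the signal; DMSO sets baseline. Cells: HepG2 transiently carrying GAL4-UAS reporter units plus chimeric nuclear receptor-Gal4 proteins, exposed to chemicals for 24 h.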
# Sequence of human Peroxisome Proliferator-activated Receptor alpha (PPARa), PPARA (gene 5465) (Q07869 whole entry, looked up): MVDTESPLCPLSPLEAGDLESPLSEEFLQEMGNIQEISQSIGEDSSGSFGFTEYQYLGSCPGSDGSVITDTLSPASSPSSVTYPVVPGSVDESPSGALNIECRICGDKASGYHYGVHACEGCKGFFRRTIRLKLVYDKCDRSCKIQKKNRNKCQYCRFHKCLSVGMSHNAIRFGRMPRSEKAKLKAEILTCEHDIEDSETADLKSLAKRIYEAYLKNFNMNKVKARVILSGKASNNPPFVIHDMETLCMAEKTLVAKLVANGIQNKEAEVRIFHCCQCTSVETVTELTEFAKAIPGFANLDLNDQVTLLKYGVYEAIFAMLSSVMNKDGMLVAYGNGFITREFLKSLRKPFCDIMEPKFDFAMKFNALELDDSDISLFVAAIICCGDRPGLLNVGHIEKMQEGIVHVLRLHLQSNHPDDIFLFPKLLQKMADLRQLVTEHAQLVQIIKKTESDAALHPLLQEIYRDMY
# Sequence of Peroxisome proliferator-activated receptor gamma (Homo sapiens) (P37231 whole entry, looked up, the tested form may be a part): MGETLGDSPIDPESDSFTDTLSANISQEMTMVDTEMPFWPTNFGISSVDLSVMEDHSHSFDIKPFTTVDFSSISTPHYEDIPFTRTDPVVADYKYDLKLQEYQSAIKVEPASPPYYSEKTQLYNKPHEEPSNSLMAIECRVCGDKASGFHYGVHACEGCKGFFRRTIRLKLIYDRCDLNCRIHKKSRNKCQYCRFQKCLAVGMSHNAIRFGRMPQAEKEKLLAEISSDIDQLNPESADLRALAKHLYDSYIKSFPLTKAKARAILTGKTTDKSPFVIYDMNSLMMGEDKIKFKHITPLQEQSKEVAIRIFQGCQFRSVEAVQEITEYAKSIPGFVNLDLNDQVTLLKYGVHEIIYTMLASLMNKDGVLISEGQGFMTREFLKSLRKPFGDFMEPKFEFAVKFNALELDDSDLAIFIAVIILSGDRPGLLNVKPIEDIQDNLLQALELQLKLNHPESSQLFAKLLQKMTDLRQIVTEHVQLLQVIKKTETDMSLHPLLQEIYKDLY
# Sequence of Retinoic acid receptor alpha (Homo sapiens) (P10276 whole entry, looked up, the tested form may be a part): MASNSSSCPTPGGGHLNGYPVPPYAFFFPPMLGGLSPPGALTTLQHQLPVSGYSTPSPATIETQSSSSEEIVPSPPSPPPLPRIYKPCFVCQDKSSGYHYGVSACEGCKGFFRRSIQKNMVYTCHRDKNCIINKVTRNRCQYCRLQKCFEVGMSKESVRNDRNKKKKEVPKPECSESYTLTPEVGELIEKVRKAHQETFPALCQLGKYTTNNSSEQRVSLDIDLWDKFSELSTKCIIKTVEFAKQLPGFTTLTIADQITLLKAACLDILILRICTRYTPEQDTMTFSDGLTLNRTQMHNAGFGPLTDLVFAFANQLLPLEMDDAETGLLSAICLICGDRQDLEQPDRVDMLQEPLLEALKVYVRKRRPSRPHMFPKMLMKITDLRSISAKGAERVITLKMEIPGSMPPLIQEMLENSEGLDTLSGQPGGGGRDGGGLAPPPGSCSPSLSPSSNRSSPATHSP
# Sequence of human Retinoic Acid Receptor beta (RARb), RARB (gene 5915) (P10826 whole entry, looked up): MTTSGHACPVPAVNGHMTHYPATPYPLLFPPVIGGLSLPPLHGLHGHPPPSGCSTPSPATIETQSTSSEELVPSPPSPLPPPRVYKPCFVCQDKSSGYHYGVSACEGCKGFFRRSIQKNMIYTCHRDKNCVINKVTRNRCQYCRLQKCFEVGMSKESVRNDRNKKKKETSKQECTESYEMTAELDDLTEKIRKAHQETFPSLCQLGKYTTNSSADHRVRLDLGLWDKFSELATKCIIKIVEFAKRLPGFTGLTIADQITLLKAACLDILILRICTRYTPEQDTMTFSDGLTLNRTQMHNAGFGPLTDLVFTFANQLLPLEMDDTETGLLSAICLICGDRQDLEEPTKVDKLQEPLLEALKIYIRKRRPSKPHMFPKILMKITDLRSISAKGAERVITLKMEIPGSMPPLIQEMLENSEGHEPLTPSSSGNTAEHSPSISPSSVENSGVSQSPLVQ
# Sequence of human Peroxisome Proliferator-activated Receptor delta (PPARd), PPARD (gene 5467) (Q03181 whole entry, looked up, the tested form may be a part): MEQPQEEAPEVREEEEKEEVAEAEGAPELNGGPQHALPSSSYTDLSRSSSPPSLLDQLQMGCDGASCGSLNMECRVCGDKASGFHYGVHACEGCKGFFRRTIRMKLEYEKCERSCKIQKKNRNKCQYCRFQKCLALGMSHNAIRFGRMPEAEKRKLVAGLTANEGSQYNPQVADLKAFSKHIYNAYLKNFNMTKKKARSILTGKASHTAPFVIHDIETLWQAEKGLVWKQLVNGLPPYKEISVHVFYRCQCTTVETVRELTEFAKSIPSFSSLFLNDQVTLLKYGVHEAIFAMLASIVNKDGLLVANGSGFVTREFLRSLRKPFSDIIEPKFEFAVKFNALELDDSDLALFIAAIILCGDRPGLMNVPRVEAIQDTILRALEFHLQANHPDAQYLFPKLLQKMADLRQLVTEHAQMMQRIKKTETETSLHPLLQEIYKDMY
# Sequence of human RAR-related Orphan Receptor beta (RORb), RORB (gene 6096) (Q92753 whole entry, looked up, the tested form may be a part): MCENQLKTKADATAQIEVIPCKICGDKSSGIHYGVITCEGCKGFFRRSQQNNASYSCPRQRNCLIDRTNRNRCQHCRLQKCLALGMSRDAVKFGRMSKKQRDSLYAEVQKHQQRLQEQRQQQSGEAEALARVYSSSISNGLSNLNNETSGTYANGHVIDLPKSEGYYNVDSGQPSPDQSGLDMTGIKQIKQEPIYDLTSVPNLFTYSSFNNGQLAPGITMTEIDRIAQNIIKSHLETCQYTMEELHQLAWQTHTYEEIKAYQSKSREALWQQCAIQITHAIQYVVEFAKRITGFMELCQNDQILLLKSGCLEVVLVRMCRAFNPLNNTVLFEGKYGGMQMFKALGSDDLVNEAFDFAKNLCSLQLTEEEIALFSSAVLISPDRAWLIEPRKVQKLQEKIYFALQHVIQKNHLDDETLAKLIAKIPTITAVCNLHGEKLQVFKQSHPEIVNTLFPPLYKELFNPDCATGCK
# Sequence of human Retinoic Acid Receptor gamma (RARg), RARG (gene 5916) (P13631 whole entry, looked up, the tested form may be a part): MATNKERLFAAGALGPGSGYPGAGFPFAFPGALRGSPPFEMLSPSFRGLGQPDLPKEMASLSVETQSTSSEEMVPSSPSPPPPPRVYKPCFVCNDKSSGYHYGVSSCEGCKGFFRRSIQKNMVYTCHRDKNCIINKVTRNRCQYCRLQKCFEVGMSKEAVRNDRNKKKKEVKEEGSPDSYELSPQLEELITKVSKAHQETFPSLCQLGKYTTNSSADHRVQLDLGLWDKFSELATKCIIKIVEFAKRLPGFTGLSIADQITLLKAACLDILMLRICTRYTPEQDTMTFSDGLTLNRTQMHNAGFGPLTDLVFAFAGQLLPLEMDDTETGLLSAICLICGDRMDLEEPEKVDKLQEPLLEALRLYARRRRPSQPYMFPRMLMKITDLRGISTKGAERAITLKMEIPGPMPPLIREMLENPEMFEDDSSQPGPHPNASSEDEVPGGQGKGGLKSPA
# Sequence of Nuclear receptor subfamily 1 group I member 2 (Homo sapiens) (O75469 whole entry, looked up, the tested form may be a part): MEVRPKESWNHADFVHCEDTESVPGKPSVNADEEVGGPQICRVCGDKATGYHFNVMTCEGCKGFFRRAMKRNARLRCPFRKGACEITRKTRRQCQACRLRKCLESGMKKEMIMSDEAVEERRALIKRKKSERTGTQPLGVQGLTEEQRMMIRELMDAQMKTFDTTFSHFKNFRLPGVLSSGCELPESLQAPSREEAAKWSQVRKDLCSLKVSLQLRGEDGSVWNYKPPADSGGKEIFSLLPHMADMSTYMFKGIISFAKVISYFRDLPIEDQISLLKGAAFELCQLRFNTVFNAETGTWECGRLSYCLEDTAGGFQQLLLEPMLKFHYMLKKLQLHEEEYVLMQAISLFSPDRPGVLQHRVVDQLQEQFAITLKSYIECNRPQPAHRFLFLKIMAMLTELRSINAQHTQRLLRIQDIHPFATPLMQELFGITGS
structure (smiles),measurement,setting,value
S=C(NC1CCCCC1)NC1CCCCC1,outcome,[1],inactive
same,outcome,[2],inactive
same,outcome,[3],inactive
same,outcome,[4],inactive
same,AC50,[5],8.05 µM (active)
same,outcome,[6],inactive
Cc1ccc(C(C)(C)C)cc1,outcome,[1],inactive
same,outcome,[7],inactive
same,outcome,[5],inactive
same,outcome,[8],inactive
O=Nc1ccc(O)cc1,outcome,[1],inactive
same,outcome,[2],inactive
same,outcome,[7],inactive
same,outcome,[3],inactive
COC(F)(F)C(F)(C(F)(F)F)C(F)(F)F,outcome,[1],inactive
same,outcome,[7],inactive
same,outcome,[8],inactive
CCC(CO)CO,outcome,[1],inactive
same,outcome,[7],inactive
same,outcome,[5],inactive
same,outcome,[8],inactive
CCCc1ccc(OC)cc1,outcome,[1],inactive
same,outcome,[7],inactive
same,outcome,[4],inactive
same,outcome,[5],inactive
same,outcome,[8],inactive
O=C1c2cccc(O)c2C(=O)c2c(O)cc(CO)cc21,outcome,[1],inactive
same,outcome,[7],inactive
same,outcome,[9],inactive
same,AC50,[4],50.3 µM (active)
same,AC50,[5],5.78 µM (active)
same,outcome,[6],inactive
Cc1ccccc1C,outcome,[1],inactive
same,outcome,[7],inactive
same,outcome,[9],inactive
same,outcome,[4],inactive
same,outcome,[5],inactive
same,outcome,[6],inactive
CCc1nccnc1C,outcome,[1],inactive
same,outcome,[7],inactive
same,outcome,[4],inactive
same,outcome,[5],inactive
same,outcome,[8],inactive
COc1ccc2nc(N)sc2c1,outcome,[1],inactive
same,outcome,[2],inactive
same,outcome,[3],inactive
same,outcome,[4],inactive
same,outcome,[5],inactive
same,outcome,[6],inactive
same,outcome,[8],inactive
c1ccc2c(c1)ccc1cc3c(ccc4ccccc43)cc12,outcome,[1],inactive
same,outcome,[2],inactive
same,outcome,[3],inactive
same,outcome,[5],inactive
same,outcome,[6],inactive
CC(C)C1=CC2=CC[C@@H]3[C@](C)(CCC[C@@]3(C)C(=O)O)[C@H]2CC1,outcome,[1],inactive
same,outcome,[7],inactive
same,AC50,[5],1.55 µM (active)
O=C1OC(=O)c2cc(Oc3ccc4c(c3)C(=O)OC4=O)ccc21,outcome,[1],inactive
same,outcome,[7],inactive
C/C=C\C/C=C/CCCCCCCCOC(C)=O,outcome,[1],inactive
same,outcome,[2],inactive
same,AC50,[3],22.3 µM (active)
same,AC50,[4],8.89 µM (active)
same,AC50,[5],40.8 µM (active)
NC(CO)(CO)CO,outcome,[1],inactive
same,outcome,[7],inactive
CC/C=C\CCOC(=O)CCCCC,outcome,[1],inactive
same,outcome,[7],inactive
same,outcome,[9],inactive
same,outcome,[5],inactive
CC(=O)[C@H]1[C@H](C#N)C[C@H]2[C@@H]3CC=C4C[C@@H](O)CC[C@]4(C)[C@H]3CC[C@@]21C,outcome,[1],inactive
same,outcome,[7],inactive
same,outcome,[5],inactive
O=c1c2ccccc2oc2ccccc12,outcome,[1],inactive
same,outcome,[2],inactive
same,outcome,[7],inactive
same,outcome,[9],inactive
same,outcome,[3],inactive
same,AC50,[5],27.3 µM (active)
same,outcome,[6],inactive
CC1=NC(C)OC1C (stereo not given),outcome,[1],inactive
same,outcome,[7],inactive
same,outcome,[9],inactive
same,outcome,[4],inactive
same,AC50,[5],19.8 µM (active)
N#[N+]c1ccc2c(S(=O)(=O)[O-])cccc2c1O,outcome,[1],inactive
same,outcome,[2],inactive
same,outcome,[3],inactive
same,outcome,[6],inactive
same,outcome,[8],inactive
CC(C)COC(=O)C=Cc1ccccc1,outcome,[1],inactive
same,outcome,[10],inactive
same,AC50,[5],29.4 µM (active)
same,outcome,[8],inactive
CCO[Si](CCCN=C=O)(OCC)OCC,outcome,[1],inactive
same,outcome,[2],inactive
same,outcome,[7],inactive
same,outcome,[3],inactive
same,outcome,[4],inactive
same,outcome,[5],inactive
same,outcome,[6],inactive
OCCNCc1ccccc1,outcome,[1],inactive
same,outcome,[10],inactive
same,outcome,[8],inactive
CCCCCCCOC(=O)CCC,outcome,[1],inactive
same,outcome,[10],inactive
same,outcome,[6],inactive
Nc1nc2ccccc2[nH]1,outcome,[1],inactive
same,outcome,[7],inactive
same,outcome,[5],inactive
Nc1cccc(C(F)(F)F)c1,outcome,[1],inactive
same,outcome,[7],inactive
same,outcome,[4],inactive
same,outcome,[5],inactive
CN1C(=O)N(C)C(O)C1O (stereo not given),outcome,[1],inactive
same,outcome,[2],inactive
same,outcome,[3],inactive
same,outcome,[4],inactive
O=C1CCCC(=O)O1,outcome,[1],inactive
same,outcome,[7],inactive
same,outcome,[5],inactive
NC(=O)NNC(N)=O,outcome,[1],inactive
same,outcome,[9],inactive
same,outcome,[5],inactive
same,outcome,[6],inactive
O=C1C=CC(=O)O1,outcome,[1],inactive
same,outcome,[9],inactive
same,outcome,[8],inactive
Clc1nc2ccccc2s1,outcome,[1],inactive
same,outcome,[9],inactive
same,outcome,[4],inactive
same,outcome,[5],inactive
same,outcome,[6],inactive
same,outcome,[8],inactive
